Source: ChEMBL document CHEMBL2218924, “A broad activity screen in support of a chemogenomic map for kinase signalling research and drug discovery” (Biochem J, 2013)

How the values were obtained:
[1] = molecular target: T1, Serine/threonine-protein kinase 3 (Homo sapiens) (UniProt Q13188); conditions: at 1 µM
T1 sequence (whole entry): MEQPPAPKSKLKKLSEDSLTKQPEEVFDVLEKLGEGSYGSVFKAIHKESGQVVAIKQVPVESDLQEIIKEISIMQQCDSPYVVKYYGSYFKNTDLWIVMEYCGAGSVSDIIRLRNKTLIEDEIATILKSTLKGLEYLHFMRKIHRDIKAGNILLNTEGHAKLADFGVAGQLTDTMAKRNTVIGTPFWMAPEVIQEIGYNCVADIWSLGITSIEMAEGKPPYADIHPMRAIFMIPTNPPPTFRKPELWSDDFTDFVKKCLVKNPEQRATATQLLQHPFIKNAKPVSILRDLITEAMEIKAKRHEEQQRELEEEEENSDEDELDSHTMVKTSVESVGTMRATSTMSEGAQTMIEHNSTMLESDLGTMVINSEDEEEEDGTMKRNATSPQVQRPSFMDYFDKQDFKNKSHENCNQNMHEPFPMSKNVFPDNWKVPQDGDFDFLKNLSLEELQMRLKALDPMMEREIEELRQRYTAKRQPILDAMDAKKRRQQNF

[2] = molecular target: T1, Serine/threonine-protein kinase 3 (Homo sapiens); conditions: at 10 µM
[3] = molecular target: Serine/threonine-protein kinase 24 (Homo sapiens) (UniProt Q9Y6E0); conditions: at 1 µM
[4] = molecular target: Serine/threonine-protein kinase 24 (Homo sapiens) (UniProt Q9Y6E0); conditions: at 10 µM
[5] = molecular target: T2, Tyrosine-protein kinase Mer (Homo sapiens) (UniProt Q12866); conditions: at 1 µM
T2 sequence (whole entry): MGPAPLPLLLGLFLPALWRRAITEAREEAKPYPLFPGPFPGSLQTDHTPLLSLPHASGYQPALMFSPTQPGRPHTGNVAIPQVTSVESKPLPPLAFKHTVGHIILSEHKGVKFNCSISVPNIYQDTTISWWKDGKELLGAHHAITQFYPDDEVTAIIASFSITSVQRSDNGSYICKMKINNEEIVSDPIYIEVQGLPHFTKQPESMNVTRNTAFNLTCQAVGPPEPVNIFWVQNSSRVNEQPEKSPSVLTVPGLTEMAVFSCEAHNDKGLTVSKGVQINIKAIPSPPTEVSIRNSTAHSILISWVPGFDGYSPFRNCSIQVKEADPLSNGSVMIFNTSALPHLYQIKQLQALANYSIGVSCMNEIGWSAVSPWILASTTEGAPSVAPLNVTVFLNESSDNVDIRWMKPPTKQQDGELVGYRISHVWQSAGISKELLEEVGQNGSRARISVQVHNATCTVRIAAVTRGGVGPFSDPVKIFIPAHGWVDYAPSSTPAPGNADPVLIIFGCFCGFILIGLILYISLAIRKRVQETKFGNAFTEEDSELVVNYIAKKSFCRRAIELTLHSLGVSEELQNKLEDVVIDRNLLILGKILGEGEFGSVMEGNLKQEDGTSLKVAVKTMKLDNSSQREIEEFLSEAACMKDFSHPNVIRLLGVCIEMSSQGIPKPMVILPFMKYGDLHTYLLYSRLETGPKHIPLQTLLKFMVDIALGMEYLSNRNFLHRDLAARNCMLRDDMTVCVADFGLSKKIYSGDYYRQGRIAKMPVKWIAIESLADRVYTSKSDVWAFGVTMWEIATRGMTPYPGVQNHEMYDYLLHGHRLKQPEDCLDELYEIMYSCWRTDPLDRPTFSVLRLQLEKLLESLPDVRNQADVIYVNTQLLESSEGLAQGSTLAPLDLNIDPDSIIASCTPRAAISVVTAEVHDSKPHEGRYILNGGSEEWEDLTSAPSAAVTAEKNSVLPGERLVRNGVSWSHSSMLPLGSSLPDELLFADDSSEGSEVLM

[6] = molecular target: T2, Tyrosine-protein kinase Mer (Homo sapiens); conditions: at 10 µM
[7] = molecular target: Hepatocyte growth factor receptor (Homo sapiens) (UniProt P08581); conditions: at 1 µM
[8] = molecular target: Hepatocyte growth factor receptor (Homo sapiens) (UniProt P08581); conditions: at 10 µM
[9] = molecular target: MAP kinase-interacting serine/threonine-protein kinase 2 (Homo sapiens) (UniProt Q9HBH9); conditions: at 1 µM
[10] = molecular target: MAP kinase-interacting serine/threonine-protein kinase 2 (Homo sapiens) (UniProt Q9HBH9); conditions: at 10 µM
[11] = molecular target: T3, Muscle, skeletal receptor tyrosine-protein kinase (Homo sapiens) (UniProt O15146); conditions: at 1 µM
T3 sequence (whole entry): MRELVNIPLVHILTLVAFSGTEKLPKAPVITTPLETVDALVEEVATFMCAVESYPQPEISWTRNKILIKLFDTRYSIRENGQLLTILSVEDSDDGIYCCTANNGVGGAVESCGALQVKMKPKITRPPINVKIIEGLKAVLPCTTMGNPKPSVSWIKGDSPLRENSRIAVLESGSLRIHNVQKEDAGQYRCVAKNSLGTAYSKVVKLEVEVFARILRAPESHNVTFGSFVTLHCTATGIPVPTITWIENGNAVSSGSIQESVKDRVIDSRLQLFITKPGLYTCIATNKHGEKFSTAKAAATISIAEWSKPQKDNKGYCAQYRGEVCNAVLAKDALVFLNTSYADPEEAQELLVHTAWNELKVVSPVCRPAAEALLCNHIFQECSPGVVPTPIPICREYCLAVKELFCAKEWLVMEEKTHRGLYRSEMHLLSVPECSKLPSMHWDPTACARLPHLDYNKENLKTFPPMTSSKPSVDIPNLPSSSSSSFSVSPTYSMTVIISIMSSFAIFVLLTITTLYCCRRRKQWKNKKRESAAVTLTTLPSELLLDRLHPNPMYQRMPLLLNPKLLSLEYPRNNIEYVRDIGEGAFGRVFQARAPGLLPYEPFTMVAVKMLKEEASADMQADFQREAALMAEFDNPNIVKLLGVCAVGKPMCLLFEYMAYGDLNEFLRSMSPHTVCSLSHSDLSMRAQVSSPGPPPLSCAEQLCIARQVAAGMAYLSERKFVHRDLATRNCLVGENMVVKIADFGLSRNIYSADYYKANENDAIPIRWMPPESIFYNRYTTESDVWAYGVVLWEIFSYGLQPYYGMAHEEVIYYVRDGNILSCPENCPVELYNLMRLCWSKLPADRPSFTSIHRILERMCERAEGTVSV

[12] = molecular target: T3, Muscle, skeletal receptor tyrosine-protein kinase (Homo sapiens); conditions: at 10 µM
[13] = molecular target: T4, Serine/threonine-protein kinase Nek11 (Homo sapiens) (UniProt Q8NG66); conditions: at 1 µM
T4 sequence (whole entry): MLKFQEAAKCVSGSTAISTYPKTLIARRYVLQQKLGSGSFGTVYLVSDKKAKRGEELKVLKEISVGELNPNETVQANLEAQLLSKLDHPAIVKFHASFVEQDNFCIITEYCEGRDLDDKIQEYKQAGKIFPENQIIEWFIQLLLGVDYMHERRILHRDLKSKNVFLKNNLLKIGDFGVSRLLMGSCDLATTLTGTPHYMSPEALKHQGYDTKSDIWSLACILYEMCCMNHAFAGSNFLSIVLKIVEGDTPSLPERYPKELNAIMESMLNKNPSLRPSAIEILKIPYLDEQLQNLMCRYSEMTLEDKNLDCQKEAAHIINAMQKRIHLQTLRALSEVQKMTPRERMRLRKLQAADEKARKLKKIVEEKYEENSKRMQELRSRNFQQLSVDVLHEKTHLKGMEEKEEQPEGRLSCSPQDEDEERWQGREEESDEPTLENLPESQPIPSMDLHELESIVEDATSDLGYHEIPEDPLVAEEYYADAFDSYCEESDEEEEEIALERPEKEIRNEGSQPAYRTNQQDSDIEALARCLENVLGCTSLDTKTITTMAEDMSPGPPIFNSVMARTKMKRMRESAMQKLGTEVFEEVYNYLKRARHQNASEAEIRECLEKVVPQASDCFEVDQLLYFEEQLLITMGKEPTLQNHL

[14] = molecular target: T4, Serine/threonine-protein kinase Nek11 (Homo sapiens); conditions: at 10 µM
[15] = molecular target: T5, Serine/threonine-protein kinase Nek2 (Homo sapiens) (UniProt P51955); conditions: at 1 µM
T5 sequence (whole entry): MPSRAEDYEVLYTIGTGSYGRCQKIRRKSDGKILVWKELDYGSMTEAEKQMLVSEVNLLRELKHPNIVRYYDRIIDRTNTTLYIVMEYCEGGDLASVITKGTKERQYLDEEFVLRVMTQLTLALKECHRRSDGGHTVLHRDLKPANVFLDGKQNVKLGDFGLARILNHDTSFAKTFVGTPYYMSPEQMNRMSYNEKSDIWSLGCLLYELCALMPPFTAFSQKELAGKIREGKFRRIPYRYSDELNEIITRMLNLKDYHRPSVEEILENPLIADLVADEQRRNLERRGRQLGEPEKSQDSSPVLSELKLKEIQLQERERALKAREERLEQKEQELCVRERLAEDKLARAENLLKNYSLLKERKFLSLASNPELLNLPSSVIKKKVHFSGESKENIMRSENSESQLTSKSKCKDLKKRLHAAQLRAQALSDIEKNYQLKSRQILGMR

[16] = molecular target: T5, Serine/threonine-protein kinase Nek2 (Homo sapiens); conditions: at 10 µM
[17] = molecular target: T6, Serine/threonine-protein kinase Nek3 (Homo sapiens) (UniProt P51956); conditions: at 1 µM
T6 sequence (whole entry): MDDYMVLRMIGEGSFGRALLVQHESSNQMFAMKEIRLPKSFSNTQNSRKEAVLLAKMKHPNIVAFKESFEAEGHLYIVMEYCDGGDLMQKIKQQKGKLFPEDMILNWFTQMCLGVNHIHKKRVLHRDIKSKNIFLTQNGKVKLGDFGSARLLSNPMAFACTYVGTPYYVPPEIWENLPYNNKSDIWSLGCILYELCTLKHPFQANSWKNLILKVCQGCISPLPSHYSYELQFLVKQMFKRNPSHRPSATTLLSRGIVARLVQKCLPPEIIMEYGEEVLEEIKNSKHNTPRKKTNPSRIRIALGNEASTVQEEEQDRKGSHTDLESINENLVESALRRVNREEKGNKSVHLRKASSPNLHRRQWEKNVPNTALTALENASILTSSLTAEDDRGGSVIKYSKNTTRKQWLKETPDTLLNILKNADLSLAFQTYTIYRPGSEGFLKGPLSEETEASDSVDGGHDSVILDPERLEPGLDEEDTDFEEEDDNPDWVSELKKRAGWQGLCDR

[18] = molecular target: T6, Serine/threonine-protein kinase Nek3 (Homo sapiens); conditions: at 10 µM
[19] = molecular target: Serine/threonine-protein kinase tousled-like 2 (Homo sapiens) (UniProt Q86UE8); conditions: at 1 µM
[20] = molecular target: Serine/threonine-protein kinase tousled-like 2 (Homo sapiens) (UniProt Q86UE8); conditions: at 10 µM

Sequence of MAP kinase-interacting serine/threonine-protein kinase 2 (Homo sapiens) (Q9HBH9 whole entry, looked up): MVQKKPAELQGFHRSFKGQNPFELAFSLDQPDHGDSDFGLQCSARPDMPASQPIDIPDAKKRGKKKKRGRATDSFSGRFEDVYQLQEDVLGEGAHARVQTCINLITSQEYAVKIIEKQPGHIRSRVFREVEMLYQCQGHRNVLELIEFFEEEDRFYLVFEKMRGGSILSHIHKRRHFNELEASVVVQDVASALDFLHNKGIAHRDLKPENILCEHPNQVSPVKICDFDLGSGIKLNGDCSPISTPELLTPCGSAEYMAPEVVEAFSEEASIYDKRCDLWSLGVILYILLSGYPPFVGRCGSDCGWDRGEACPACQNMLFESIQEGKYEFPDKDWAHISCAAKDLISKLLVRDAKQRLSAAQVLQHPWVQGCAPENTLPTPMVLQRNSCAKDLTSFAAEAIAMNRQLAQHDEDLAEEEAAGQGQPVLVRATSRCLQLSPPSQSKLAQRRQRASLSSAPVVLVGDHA
Sequence of Serine/threonine-protein kinase 24 (Homo sapiens) (Q9Y6E0 whole entry, looked up): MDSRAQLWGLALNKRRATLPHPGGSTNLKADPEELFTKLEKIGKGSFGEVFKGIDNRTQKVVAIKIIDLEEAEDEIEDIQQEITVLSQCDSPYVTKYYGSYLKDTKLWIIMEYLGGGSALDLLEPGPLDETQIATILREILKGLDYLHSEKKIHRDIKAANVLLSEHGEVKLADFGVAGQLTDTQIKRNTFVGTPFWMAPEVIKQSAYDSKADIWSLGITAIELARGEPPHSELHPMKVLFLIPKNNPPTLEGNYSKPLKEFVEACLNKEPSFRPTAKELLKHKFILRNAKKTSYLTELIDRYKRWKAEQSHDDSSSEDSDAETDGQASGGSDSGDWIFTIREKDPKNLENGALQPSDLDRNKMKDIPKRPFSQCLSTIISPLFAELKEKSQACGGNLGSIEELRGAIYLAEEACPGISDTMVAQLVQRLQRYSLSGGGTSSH
Sequence of Hepatocyte growth factor receptor (Homo sapiens) (P08581 whole entry): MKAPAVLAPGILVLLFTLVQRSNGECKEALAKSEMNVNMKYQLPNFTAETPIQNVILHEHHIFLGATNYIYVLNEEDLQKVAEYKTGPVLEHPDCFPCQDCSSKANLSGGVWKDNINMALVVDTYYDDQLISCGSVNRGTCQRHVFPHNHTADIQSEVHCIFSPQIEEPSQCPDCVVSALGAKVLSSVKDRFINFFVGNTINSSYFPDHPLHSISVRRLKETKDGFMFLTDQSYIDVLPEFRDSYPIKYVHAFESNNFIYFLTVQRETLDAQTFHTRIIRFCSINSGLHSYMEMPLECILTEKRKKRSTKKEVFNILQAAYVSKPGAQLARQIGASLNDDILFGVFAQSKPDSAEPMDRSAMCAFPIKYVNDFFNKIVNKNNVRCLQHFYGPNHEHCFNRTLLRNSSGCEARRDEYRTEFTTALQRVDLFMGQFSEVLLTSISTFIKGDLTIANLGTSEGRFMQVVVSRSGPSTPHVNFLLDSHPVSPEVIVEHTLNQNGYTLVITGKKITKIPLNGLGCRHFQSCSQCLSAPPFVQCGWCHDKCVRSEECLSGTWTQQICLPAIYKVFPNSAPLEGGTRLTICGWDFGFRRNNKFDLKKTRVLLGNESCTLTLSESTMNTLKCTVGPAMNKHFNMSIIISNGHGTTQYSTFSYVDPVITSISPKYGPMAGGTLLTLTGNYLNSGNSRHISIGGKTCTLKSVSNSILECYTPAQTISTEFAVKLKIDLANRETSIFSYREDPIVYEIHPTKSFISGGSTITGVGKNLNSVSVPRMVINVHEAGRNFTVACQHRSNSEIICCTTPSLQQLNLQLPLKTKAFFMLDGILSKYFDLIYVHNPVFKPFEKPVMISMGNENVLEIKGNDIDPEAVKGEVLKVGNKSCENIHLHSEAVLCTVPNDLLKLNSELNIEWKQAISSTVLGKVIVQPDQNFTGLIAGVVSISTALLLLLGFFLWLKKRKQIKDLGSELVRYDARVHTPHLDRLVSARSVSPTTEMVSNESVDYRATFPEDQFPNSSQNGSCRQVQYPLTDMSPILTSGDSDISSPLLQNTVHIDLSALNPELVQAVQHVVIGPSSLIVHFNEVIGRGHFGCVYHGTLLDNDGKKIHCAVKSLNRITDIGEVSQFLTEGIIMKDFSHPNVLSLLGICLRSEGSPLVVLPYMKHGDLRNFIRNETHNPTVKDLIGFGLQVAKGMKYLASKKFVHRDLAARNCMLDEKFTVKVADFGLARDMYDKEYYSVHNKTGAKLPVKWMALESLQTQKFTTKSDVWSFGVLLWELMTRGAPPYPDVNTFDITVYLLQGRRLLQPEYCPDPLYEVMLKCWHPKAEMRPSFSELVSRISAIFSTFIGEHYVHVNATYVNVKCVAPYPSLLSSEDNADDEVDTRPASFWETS
Sequence of Serine/threonine-protein kinase tousled-like 2 (Homo sapiens) (Q86UE8 whole entry, looked up): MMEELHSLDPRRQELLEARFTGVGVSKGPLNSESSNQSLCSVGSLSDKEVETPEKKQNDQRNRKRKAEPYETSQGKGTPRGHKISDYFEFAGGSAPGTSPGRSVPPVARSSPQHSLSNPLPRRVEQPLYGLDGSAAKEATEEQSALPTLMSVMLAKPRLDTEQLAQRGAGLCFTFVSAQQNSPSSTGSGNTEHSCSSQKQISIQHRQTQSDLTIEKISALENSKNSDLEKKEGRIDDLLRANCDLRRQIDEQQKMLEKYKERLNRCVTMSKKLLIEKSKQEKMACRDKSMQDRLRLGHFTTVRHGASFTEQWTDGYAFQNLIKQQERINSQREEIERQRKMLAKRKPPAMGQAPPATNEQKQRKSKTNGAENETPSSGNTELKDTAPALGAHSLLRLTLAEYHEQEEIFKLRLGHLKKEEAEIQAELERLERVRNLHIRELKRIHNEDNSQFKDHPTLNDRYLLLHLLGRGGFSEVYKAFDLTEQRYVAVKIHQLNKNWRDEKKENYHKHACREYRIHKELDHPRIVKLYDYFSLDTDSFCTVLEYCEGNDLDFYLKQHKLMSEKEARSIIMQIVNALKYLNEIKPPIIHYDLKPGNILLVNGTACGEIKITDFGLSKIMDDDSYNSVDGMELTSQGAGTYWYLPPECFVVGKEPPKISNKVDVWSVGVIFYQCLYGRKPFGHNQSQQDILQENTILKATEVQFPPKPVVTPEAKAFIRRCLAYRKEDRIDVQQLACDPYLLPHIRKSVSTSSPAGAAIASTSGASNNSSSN

Structure (SMILES) | residual activity [1] [%] | residual activity [2] [%] | residual activity [3] [%] | residual activity [4] [%] | residual activity [5] [%] | residual activity [6] [%] | residual activity [7] [%] | residual activity [8] [%] | residual activity [9] [%] | residual activity [10] [%] | residual activity [11] [%] | residual activity [12] [%] | residual activity [13] [%] | residual activity [14] [%] | residual activity [15] [%] | residual activity [16] [%] | residual activity [17] [%] | residual activity [18] [%] | residual activity [19] [%] | residual activity [20] [%]
CC[n+]1c(/C=C/N(C)c2ccccc2)n(-c2ccccc2)c2ccc(-c3nc4ccccc4s3)cc21 | 109 | 71 | 78 | 79 | 113 | 48 | 97 | 74 | 104 | 63 | 114 | 58 | 71 | 99 | 83 | 123 | 116 | 92 | 109 | 80
Cc1cc(Nc2nc(-c3ccccc3)nc3ccccc23)n[nH]1 | 55 | 11 | 59 | 10 | 19 | 1 | 94 | 65 |  | 61 | 21 | 4 | 66 | 50 |  | 66 | 76 | 78 | 62 | 17
c1ccc(-c2n[nH]cc2-c2ccnc3ccccc23)nc1 | 88 | 88 | 66 | 65 | 98 | 85 | 108 | 90 | 109 | 98 | 105 | 79 | 98 | 96 | 82 | 101 |  |  | 96 | 99
CCN(CC)CCCCN1c2ccccc2Oc2ccc(Cl)cc21 | 118 | 112 | 85 | 99 | 110 | 62 | 128 | 108 | 107 | 84 | 129 | 97 | 80 | 113 | 85 | 112 | 110 | 111 | 111 | 91
CN(C)c1ccc(/C=C2\C(=O)Nc3ccccc32)cc1 | 108 |  | 66 | 49 | 51 | 36 | 112 | 107 | 107 | 95 | 94 | 25 | 90 | 90 | 94 | 113 | 111 | 75 | 98 | 97
Nc1n[nH]c2nnc(-c3c(-c4ccccc4)nn4ccccc34)cc12 | 79 | 91 |  | 15 | 86 | 57 | 78 | 88 | 96 | 101 |  | 86 | 107 | 97 | 91 | 86 | 83 | 87 | 89 | 82
c1ccc2c(-c3ccncc3)c[nH]c2c1 | 103 | 81 | 61 | 69 | 100 | 73 |  | 68 | 35 | 9 | 88 | 82 | 89 | 67 | 78 | 88 |  |  | 103 | 85
